Assay results published in PMC8384837, “Expanding the binding specificity for RNA recognition by a PUF domain”.

How the values were obtained:
Assay in all cases: yeast three-hybrid, YBZ-1, SC-Leu-His + 0.5 mM 3-AT, 4 days
Settings in all cases: tags: N-Gal4 AD-HA kept; label: inside an RPR1-promoter hybrid RNA with tandem MS2 sites; ssRNA
[1] = biological target: PUM1 PUF domain R5-KAV (Homo sapiens, UniProt Q14671 828-1176, C1007K;R1008A;Q1011V)
Summary of the method: (§1)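 Matching RNA elements and Pumilio-1 PUF domain libraries, randomized at the three base-contacting residues of every repeat, were co-expressed from a centromeric plasmid in strain YBZ-1 (LexA–MS2 coat fusion, HIS3 reporter). The repeat regions were PCR-amplified and Illumina-sequenced from cells grown four days on SC-Leu (input) or SC-Leu-His + 0.5 mM 3-AT (selection). The interaction score is the log change in variant frequency from input to selection. It is computed in log2, with a pseudocount of 1 for absent variants.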

[2] = biological target: PUM1 PUF domain R3-SND (Homo sapiens, UniProt Q14671 828-1176, C935S;R936N;Q939D)
Sequence of PUM1 PUF domain R3-SND (Q14671 828-1176 C935S/R936N/Q939D): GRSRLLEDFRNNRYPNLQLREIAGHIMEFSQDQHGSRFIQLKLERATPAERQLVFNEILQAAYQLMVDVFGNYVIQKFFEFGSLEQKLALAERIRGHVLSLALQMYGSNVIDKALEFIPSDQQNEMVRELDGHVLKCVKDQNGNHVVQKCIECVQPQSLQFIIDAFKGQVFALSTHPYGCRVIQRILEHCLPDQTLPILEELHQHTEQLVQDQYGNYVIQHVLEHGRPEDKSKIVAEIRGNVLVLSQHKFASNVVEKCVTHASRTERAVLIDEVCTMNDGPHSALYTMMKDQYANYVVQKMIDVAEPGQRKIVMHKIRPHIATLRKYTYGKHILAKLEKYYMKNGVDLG
Summary of the method: as §1

[3] = biological target: PUM1 PUF domain R3-PRQ (Homo sapiens, UniProt Q14671 828-1176, C935P)
Sequence of PUM1 PUF domain R3-PRQ (Q14671 828-1176 C935P): as the sequence (Q14671 828-1176 C935S/R936N/Q939D) above, with S108P, N109R, D112Q counted along it
Summary of the method: as §1

[4] = biological target: PUM1 PUF domain R8-VFR (Homo sapiens, UniProt Q14671 828-1176, N1122V;Y1123F;Q1126R)
Sequence of PUM1 PUF domain R8-VFR (Q14671 828-1176 N1122V/Y1123F/Q1126R): as the sequence (Q14671 828-1176 C935S/R936N/Q939D) above, with S108C, N109R, D112Q, N295V, Y296F, Q299R counted along it
Summary of the method: as §1

[5] = biological target: PUM1 PUF domain R8-LFW (Homo sapiens, UniProt Q14671 828-1176, N1122L;Y1123F;Q1126W)
Sequence of PUM1 PUF domain R8-LFW (Q14671 828-1176 N1122L/Y1123F/Q1126W): as the sequence (Q14671 828-1176 C935S/R936N/Q939D) above, with S108C, N109R, D112Q, N295L, Y296F, Q299W counted along it
Summary of the method: as §1

[6] = biological target: PUM1 PUF domain R1-TRK (Homo sapiens, UniProt Q14671 828-1176, S863T;Q867K)
Sequence of PUM1 PUF domain R1-TRK (Q14671 828-1176 S863T/Q867K): as the sequence (Q14671 828-1176 C935S/R936N/Q939D) above, with S36T, Q40K, S108C, N109R, D112Q counted along it
Summary of the method: as §1

[7] = biological target: PUM1 PUF domain R1-TKR (Homo sapiens, UniProt Q14671 828-1176, S863T;R864K;Q867R)
Sequence of PUM1 PUF domain R1-TKR (Q14671 828-1176 S863T/R864K/Q867R): as the sequence (Q14671 828-1176 C935S/R936N/Q939D) above, with S36T, R37K, Q40R, S108C, N109R, D112Q counted along it
Summary of the method: as §1

[8] = biological target: PUM1 PUF domain R4-PYR (Homo sapiens, UniProt Q14671 828-1176, N971P;H972Y;Q975R)
Sequence of PUM1 PUF domain R4-PYR (Q14671 828-1176 N971P/H972Y/Q975R): as the sequence (Q14671 828-1176 C935S/R936N/Q939D) above, with S108C, N109R, D112Q, N144P, H145Y, Q148R counted along it
Summary of the method: as §1

[9] = biological target: PUM1 PUF domain R3-MYD (Homo sapiens, UniProt Q14671 828-1176, C935M;R936Y;Q939D)
Sequence of PUM1 PUF domain R3-MYD (Q14671 828-1176 C935M/R936Y/Q939D): as the sequence (Q14671 828-1176 C935S/R936N/Q939D) above, with S108M, N109Y counted along it
Summary of the method: as §1

Sequence of PUM1 PUF domain R5-KAV (Q14671 828-1176 C1007K/R1008A/Q1011V): as the sequence (Q14671 828-1176 C935S/R936N/Q939D) above, with S108C, N109R, D112Q, C180K, R181A, Q184V counted along it

**Q.** For “GGCUAGAACUAGUGGAUCCCCCGGCGCCCGGCGGCUCGAGCCCGGGUAAGUGUCAAUAGUCUGCAUGCCGCCGGGCGCCAUGCCUGCAGGUCGACUCUAGAAAACAUG”, which binding signal [1] is on record?
**A.** 4 log2 enrichment (interaction score)

**Q.** With “GGCUAGAACUAGUGGAUCCCCCGGCGCCCGGCGGCUCGAGCCCGGGUAAGUGUAAGUAGUCUGCAUGCCGCCGGGCGCCAUGCCUGCAGGUCGACUCUAGAAAACAUG” as the sequence, how does the binding signal [2] read?
**A.** 5.25 log2 enrichment (interaction score)

**Q.** “GGCUAGAACUAGUGGAUCCCCCGGCGCCCGGCGGCUCGAGCCCGGGUAAGUGUAAAUAGUCUGCAUGCCGCCGGGCGCCAUGCCUGCAGGUCGACUCUAGAAAACAUG” was tested. Which binding signal [3] did it give?
**A.** 4.52 log2 enrichment (interaction score)

**Q.** What about the binding signal [4] of the same sequence?
**A.** 3.9 log2 enrichment (interaction score)

**Q.** And the binding signal [5]?
**A.** 2.5 log2 enrichment (interaction score)

**Q.** With “GGCUAGAACUAGUGGAUCCCCCGGCGCCCGGCGGCUCGAGCCCGGGUAAGUGUAAAUUGUCUGCAUGCCGCCGGGCGCCAUGCCUGCAGGUCGACUCUAGAAAACAUG” as the sequence, how does the binding signal [6] read?
**A.** 3.04 log2 enrichment (interaction score)

**Q.** And the binding signal [7]?
**A.** 1.37 log2 enrichment (interaction score)

**Q.** How did the binding signal [4] turn out when “GGCUAGAACUAGUGGAUCCCCCGGCGCCCGGCGGCUCGAGCCCGGGUAAGCGUAAAUAGUCUGCAUGCCGCCGGGCGCCAUGCCUGCAGGUCGACUCUAGAAAACAUG” was run?
**A.** 4.1 log2 enrichment (interaction score)

**Q.** What about the binding signal [5] of the same sequence?
**A.** 2.4 log2 enrichment (interaction score)

**Q.** How did the binding signal [8] turn out when “GGCUAGAACUAGUGGAUCCCCCGGCGCCCGGCGGCUCGAGCCCGGGUAAGUGUAUAUAGUCUGCAUGCCGCCGGGCGCCAUGCCUGCAGGUCGACUCUAGAAAACAUG” was run?
**A.** 7.09 log2 enrichment (interaction score)

**Q.** Which binding signal [8] does the source give for “GGCUAGAACUAGUGGAUCCCCCGGCGCCCGGCGGCUCGAGCCCGGGUAAGUGUACAUAGUCUGCAUGCCGCCGGGCGCCAUGCCUGCAGGUCGACUCUAGAAAACAUG” here?
**A.** 5.23 log2 enrichment (interaction score)

**Q.** “GGCUAGAACUAGUGGAUCCCCCGGCGCCCGGCGGCUCGAGCCCGGGUAAGUGUAAUUAGUCUGCAUGCCGCCGGGCGCCAUGCCUGCAGGUCGACUCUAGAAAACAUG” was tested. Which binding signal [9] did it give?
**A.** 2.42 log2 enrichment (interaction score)

**Q.** With “GGCUAGAACUAGUGGAUCCCCCGGCGCCCGGCGGCUCGAGCCCGGGUAAGUGUAAAUCGUCUGCAUGCCGCCGGGCGCCAUGCCUGCAGGUCGACUCUAGAAAACAUG” as the sequence, how does the binding signal [7] read?
**A.** 6.21 log2 enrichment (interaction score)
